The results in this text go back to PubChem BioAssay.

The nature of experiment [1]: anti-His antibody binders, primary screen, artefact control for SMM control protein annotation, biochemical, small-molecule microarray, 635 nm fluorescence (AID 1128).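 Note: score merges feature fluorescence with signal-to-noise for each printed compound spot.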 The settings on record: anti-His Alexa647 antibody binding, higher = more signal.
In experiment [2] the test system is Human papillomavirus type 1a E7 protein (residues 1-88). The experiment can be described thus: HPV1a E7 small-molecule binders, primary screen, biochemical, small-molecule microarray, residues 1-88, 635 nm (AID 1129). Conditions: small-molecule microarray binding, fluorescence 635 nm; higher = more signal.
The target of experiment [3] is Focal adhesion kinase 1 (Homo sapiens) (UniProt Q05397). Description: small-molecule microarray binders of FAK, primary screen, biochemical, 635/667 nm fluorescence, BSA, DTT (AID 1130).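 Note: composite of spot emission at 667 nm and signal to noise over triplicate slides.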 Conditions: PTK2 binding, 635 nm fluorescence, higher = more signal.
Experiment [4] concerns Fibrinogen (Alexa647-labelled). Description: fibrinogen binders on compound microarrays, profiling panel, artefact control for SMM control-protein annotation, biochemical, small-molecule microarray, 635/667 nm fluorescence (AID 1131).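 Note: z-score merges 667 nm fluorescence with per-spot signal-to-noise over triplicate slides.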 Conditions: fibrinogen-A647 binding fluorescence, higher = more signal.
The target of experiment [5] is Follistatin (Homo sapiens) (UniProt P19883). The experiment can be described thus: follistatin binders on small-molecule microarrays, primary screen, biochemical, small-molecule microarray, 635/667 nm fluorescence (AID 1132). The settings on record: FST binding, 635 nm fluorescence, higher = more signal.
The target of experiment [6] is Fibroblast growth factor 2 (Homo sapiens) (UniProt P09038). Description: FGF2 binders on small-molecule microarrays, primary screen, biochemical, small-molecule microarray, 635/667 nm fluorescence (AID 1133). The settings on record: small-molecule microarray binding, FGF2, fluorescence 635/667; higher = more signal.
Experiment [7] is described as follows: mitochondrial membrane potential change in A549 cells, profiling panel, cell-based, JC-1 fluorescence, basal, 24 h, 100 nL (AID 1138).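 Note: A549 lung adenocarcinoma cells under basal conditions with no added stimulus; test concentration not given here.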 Conditions: higher = more signal.
The subject of experiment [8] is Lefty1. Description: Lefty1 binders on small-molecule microarrays, primary screen, biochemical, small-molecule microarray, 635/667 nm fluorescence (AID 1139). The settings on record: small-molecule microarray binding, fluorescence 635/667; higher = more signal.
Experiment [9] relates to wheat germ agglutinin (Triticum aestivum), Alexa647-labelled. Description: wheat germ agglutinin binders on compound microarrays, profiling panel, artefact control for SMM control-protein annotation, biochemical, small-molecule microarray, 635/667 nm fluorescence (AID 1140).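 Note: score merges 667 nm feature emission with signal to noise over triplicate slides.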 Conditions: WGA-A647 binding, 635 nm fluorescence, higher = more signal.
Experiment [10] has as its target Luciferin 4-monooxygenase (Photinus pyralis) (UniProt P08659). Description: firefly luciferase enzyme inhibitors, primary screen, biochemical, luminescence, purified enzyme, 2006 set (AID 1141).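 Note: cell-free assay with purified firefly luciferase at 100 ng per well in PBS; test concentration not given here.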 Conditions: SteadyGlo luminescence, 30 min, higher = more signal, called active from +8 up or from −8 down.
Experiment [11] has as its system Wnt5a (protein binding on small-molecule microarray). Description: Wnt5a binders on small-molecule microarray, primary screen, biophysical, 635/667 nm fluorescence (AID 1142).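 Note: fluorescence read at 667 nm with signal to noise per printed feature.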 Conditions: 635 nm fluorescence, higher = more signal.
Experiment [12] can be described thus: cell viability in Huh7 cells, primary screen, cytotoxicity control for HCV replication inhibitor project, CellTiter-Glo luminescence, basal, 48 h (AID 1143).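 Note: Huh7 hepatoma cells carrying a hepatitis C replication reporter with no stimulus; test concentration not given here.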 The settings on record: Huh7 HCV replicon, higher = more signal, called active from +8 up or from −8 down.
Experiment [13] can be described thus: P. aeruginosa biofilm formation inhibitors, primary screen, PAO1 strain, BacTiter-Glo luminescence, LB-PBS (AID 1144). The settings on record: 12 h, higher = more signal.
The nature of experiment [14]: CREB reporter modulators without forskolin, primary screen, cell-based, PC12, CRE-LacZ reporter, unstimulated (AID 1145). Conditions: no forskolin, luminescence, 4.5 h, higher = more signal, called active from +8 up or from −8 down.
Experiment [15] is described as follows: CREB reporter modulators under forskolin, primary screen, cell-based, PC12, CRE-LacZ reporter, forskolin-stimulated (AID 1146).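 Note: PC12 cells with 6xCRE LacZ reporter stimulated by forskolin 10 µM; beta-galactosidase reporter signal reflecting CREB driven transcription.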 The settings on record: luminescence, 4.5 h, higher = more signal, called active from +8 up or from −8 down.
The target in experiment [16] is Streptavidin (Streptomyces avidinii) (UniProt P22629). The experiment can be described thus: streptavidin binders on small-molecule microarray, primary screen, artefact control for SMM compound annotation, biophysical, 635/667 nm fluorescence (AID 1147).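 Note: signal reflects streptavidin binding to arrayed compounds as a control protein.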 The settings on record: streptavidin binding, higher = more signal.
A short description of experiment [17]: small-molecule binders of probe aInhba, primary screen, biochemical, small-molecule microarray, 635/667 nm fluorescence (AID 1148).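 Note: score merges 667nm spot fluorescence with signal-to-noise for antibody binding to printed compounds.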 The settings on record: higher = more signal.
The target of experiment [18] is Torsin-1A (Homo sapiens) (UniProt O14656). Description: torsin A binders from cell lysate, primary screen, small-molecule microarray, wild-type, 635/667 nm (AID 1149). Conditions: COS7 hTOR1A-WT lysate, 635 nm fluorescence, higher = more signal.
The target is the same in experiment [19]. Description: small-molecule binders of mutant TOR1A in lysate, primary screen, cell lysate, small-molecule microarray, COS7 lysate, 635/667 nm fluorescence (AID 1150).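 Note: score pools 667 nm emission and signal to noise measuring lysate protein binding.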 The settings on record: COS7 hTOR1A mutant lysate, 635 nm fluorescence, higher = more signal.
In experiment [20] the test system is Sonic hedgehog protein (Shh). The experiment can be described thus: small-molecule binders of Shh protein, primary screen, biochemical, small-molecule microarray, 635/667 nm fluorescence (AID 1151).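 Note: Shh protein binding to compounds spotted on small-molecule microarray slides; score combines spot fluorescence intensity with signal-to-noise across triplicate slides.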 The settings on record: small-molecule microarray binding, 635 nm fluorescence; higher = more signal.

SMILES strings stand for the structures. Several values for one entry are separate records, joined by “and”; a condition that tells them apart may be missing. Equal entries are not always repeated. Activity calls are given as the source filed them. Unless noted, the rule behind the calls is not given here.

Sequence of Luciferin 4-monooxygenase (Photinus pyralis) (P08659 whole entry, looked up): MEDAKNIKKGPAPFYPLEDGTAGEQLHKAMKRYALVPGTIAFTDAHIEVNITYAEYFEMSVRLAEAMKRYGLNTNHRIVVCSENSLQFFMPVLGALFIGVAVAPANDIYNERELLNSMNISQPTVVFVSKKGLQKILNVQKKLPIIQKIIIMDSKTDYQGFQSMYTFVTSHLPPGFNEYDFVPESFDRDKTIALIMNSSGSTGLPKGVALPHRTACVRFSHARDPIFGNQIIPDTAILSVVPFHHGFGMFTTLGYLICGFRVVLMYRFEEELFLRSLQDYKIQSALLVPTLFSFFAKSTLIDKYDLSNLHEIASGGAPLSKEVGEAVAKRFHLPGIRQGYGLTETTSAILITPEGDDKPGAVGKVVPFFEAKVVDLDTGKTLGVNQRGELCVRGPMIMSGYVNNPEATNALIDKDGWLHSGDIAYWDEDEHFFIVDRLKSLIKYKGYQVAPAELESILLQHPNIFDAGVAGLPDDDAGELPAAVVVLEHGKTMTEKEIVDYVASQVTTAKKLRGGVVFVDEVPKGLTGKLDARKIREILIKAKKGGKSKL
Sequence of Torsin-1A (Homo sapiens) (O14656 whole entry, looked up): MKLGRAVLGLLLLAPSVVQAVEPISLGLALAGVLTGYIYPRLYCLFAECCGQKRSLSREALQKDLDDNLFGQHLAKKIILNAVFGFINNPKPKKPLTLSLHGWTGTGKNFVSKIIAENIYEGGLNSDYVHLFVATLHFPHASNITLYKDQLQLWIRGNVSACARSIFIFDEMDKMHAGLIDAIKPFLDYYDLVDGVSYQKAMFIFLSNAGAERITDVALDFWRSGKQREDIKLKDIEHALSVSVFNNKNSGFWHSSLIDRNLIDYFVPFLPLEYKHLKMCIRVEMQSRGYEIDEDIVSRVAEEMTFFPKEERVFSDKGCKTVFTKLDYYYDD
Sequence of Follistatin (Homo sapiens) (P19883 whole entry, looked up): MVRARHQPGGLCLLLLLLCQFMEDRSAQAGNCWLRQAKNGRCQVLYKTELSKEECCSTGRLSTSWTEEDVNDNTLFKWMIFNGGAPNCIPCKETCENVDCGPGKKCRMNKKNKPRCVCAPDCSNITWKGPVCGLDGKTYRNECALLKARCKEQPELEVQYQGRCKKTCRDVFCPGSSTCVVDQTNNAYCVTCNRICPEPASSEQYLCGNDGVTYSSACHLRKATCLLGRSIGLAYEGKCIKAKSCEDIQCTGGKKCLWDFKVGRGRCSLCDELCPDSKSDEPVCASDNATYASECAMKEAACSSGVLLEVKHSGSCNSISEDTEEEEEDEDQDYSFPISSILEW
Sequence of Streptavidin (Streptomyces avidinii) (P22629 whole entry, looked up): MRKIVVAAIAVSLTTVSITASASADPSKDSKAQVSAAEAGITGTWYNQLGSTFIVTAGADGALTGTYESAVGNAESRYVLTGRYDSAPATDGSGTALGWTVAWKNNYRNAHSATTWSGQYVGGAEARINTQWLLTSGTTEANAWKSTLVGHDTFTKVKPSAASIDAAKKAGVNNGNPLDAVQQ
Sequence of Fibroblast growth factor 2 (Homo sapiens) (P09038 whole entry, looked up): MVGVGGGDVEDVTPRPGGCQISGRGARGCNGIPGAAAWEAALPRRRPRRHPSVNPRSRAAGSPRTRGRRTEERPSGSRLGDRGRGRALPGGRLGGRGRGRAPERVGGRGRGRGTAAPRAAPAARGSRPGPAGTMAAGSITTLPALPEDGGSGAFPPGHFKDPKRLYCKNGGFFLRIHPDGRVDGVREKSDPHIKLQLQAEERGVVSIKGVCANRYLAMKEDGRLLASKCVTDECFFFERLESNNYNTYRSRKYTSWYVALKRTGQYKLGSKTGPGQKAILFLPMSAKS
Sequence of Focal adhesion kinase 1 (Homo sapiens) (Q05397 whole entry, looked up): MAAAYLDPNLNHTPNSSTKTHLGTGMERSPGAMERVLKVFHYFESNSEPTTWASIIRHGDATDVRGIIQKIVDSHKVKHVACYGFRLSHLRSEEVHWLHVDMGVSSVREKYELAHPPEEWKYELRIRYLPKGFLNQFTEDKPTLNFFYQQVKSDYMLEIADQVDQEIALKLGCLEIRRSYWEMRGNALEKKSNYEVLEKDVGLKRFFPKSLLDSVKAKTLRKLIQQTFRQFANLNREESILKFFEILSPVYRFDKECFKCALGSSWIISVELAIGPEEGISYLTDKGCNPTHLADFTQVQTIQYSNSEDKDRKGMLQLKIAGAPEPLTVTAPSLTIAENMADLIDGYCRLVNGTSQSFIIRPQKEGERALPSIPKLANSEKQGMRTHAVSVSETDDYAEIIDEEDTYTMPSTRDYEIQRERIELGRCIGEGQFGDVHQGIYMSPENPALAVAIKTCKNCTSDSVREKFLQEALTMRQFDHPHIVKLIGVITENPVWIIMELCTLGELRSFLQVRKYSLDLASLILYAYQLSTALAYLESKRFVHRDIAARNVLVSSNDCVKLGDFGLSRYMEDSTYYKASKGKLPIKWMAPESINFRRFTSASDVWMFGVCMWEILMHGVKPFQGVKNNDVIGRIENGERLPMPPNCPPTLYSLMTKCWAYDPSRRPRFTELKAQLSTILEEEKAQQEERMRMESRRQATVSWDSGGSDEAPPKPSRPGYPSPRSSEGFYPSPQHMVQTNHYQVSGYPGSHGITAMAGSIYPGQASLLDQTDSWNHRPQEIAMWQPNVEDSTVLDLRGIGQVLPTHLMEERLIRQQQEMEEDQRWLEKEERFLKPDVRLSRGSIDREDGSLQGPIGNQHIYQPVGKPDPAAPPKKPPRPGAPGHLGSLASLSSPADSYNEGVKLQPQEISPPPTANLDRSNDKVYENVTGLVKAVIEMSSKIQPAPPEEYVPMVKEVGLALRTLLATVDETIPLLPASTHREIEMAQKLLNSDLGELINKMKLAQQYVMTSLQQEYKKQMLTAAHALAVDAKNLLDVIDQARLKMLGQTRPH

With `Cc1ccc(S(=O)(=O)N[C@H]2COC(=O)[C@@H](Cc3ccccc3)NC(=O)[C@@H](C)COC(=O)CC=C[C@@H]2C)cc1`, the composite z-score in experiment [1] is -0.619 and 1.81; in experiment [2], -0.95 and -0.164; in experiment [3], -0.282 and 0.116; in experiment [4] it was -0.747 and -0.0169; in [5], 1.18 and 0.825; in experiment [6] it was 0.575 and 0.462. The composite z-score in experiment [8] was 0.678 and 0.882; in experiment [9] it was -0.892 and -0.0489; in experiment [11], 0.089 and 0.0949; in experiment [16], -0.236 and -0.154; in experiment [17] it was -0.234 and -0.158; in [18], 0.143 and 0.354. The composite z-score in [19] was 0.254 and 0.289; in experiment [20], 1.07 and 1.29. The z-score in [7] is 0.636 and -1.01; in [10], -0.287 (inactive) and -0.431 (inactive); in [12] it was 0.0143 (inactive) and -1.15 (inactive); in experiment [13], -0.166 (inactive) and -1.8 (inactive); in [14], -0.746 (inactive) and 0.834 (inactive); in experiment [15] it was -0.899 (inactive) and -0.0204 (inactive).
For the molecule `C=CCN(C(=O)C(c1cccs1)N(C(=O)/C=C\C(=O)O)c1c(Cl)cccc1CO)C(C)(C)C` (stereo not given), the composite z-score in [1] was 0.28 and -0.668; in experiment [2] it was -1.4 and -1.02; in [3], -0.513 and -0.619; in experiment [4] it was -2.69 and -1.15; in experiment [5], -1.48 and -1.81; in experiment [6], -2.01 and -2.33. The composite z-score in experiment [8] was -1.96 and -2.54; in experiment [9], -0.543 and -1; in experiment [11] it was -1.15 and -1.26; in experiment [16], -1.61 and -1.09; in experiment [17], -0.341 and -0.164; in [18], -3.44 and -4.12. The composite z-score in experiment [19] is -3.15 and -2.91; in [20], -1.98 and -2.58. In addition, the z-score in experiment [7] is 0.674 and 0.368; in [10] it was -0.242 (inactive) and -0.42 (inactive); in [12], 0.389 (inactive) and 0.124 (inactive); in [13], 0.933 (inactive) and 1.26 (inactive); in experiment [14], 0.325 (inactive) and 0.471 (inactive); in experiment [15], -0.386 (inactive) and -0.514 (inactive).
Regarding `CCCNC(=O)OC[C@H]1O[C@H](CCON=C(C)CCC(=O)OC[C@H]2O[C@H](C#Cc3ccccc3)C=C[C@@H]2Oc2ccc(C)cc2)C=C[C@@H]1Oc1ccc(OC)cc1`, the composite z-score in experiment [1] was 0.0888; in experiment [2] it was -0.216; in experiment [3], -0.17; in experiment [4], -0.185; in experiment [5], -0.437; in experiment [6], -0.251. In addition, the composite z-score in experiment [8] is 0.0233; in experiment [9] it was -0.26; in [11] it was -0.284; in [16], 1.07; in experiment [17], -0.103; in experiment [18], -0.474. Besides, the composite z-score in experiment [19] was -0.352; in [20], 0.0277. The z-score in [7] is -0.611; in experiment [10] it was 1.41 (inactive); in experiment [12] it was -0.538 (inactive); in experiment [13] it was -0.145 (inactive); in experiment [14], -0.729 (inactive); in experiment [15] it was 0.872 (inactive).
In the case of `CCOC(=O)[C@@H]1CC2O[C@]23C[C@@H]1C(=O)N1CCC[C@@H]1[C@H]3O[Si](C)(C)C(C)(C)C` (stereo not given in full), the composite z-score was -0.423 and -0.146 in experiment [1]; -0.853 and 0.0436 in experiment [2]; 0.623 and 0.0915 in experiment [3]; -0.607 and -0.0382 in experiment [4]; -0.568 and 0.342 in experiment [5]; 0.0471 and 1.14 in experiment [6]. The composite z-score was -0.0485 and 0.69 in experiment [8]; -0.616 and -0.276 in experiment [9]; 0.187 and -0.0017 in [11]; -0.468 and -0.0735 in experiment [16]; -0.105 and 0.651 in experiment [17]; -0.36 and -0.384 in experiment [18]. The composite z-score in experiment [19] was -0.855 and -0.032; in experiment [20], 0.361 and 1.05. Besides, the z-score was -0.944 and -0.261 in experiment [7]; 0.316 (inactive) and 0.32 (inactive) in experiment [10]; -1.17 (inactive) and 0.553 (inactive) in [12]; -0.377 (inactive) and 0.487 (inactive) in [13]; -1.23 (inactive) and -0.414 (inactive) in [14]; -0.217 (inactive) and 1.42 (inactive) in [15].
